Results as given in PubChem BioAssay (NCI).
This is part of a sample that, as a whole, favours compounds with a hit. Of some 79,000 tested, about 15% had one in any assay. A number with no mark means an inactive call. The source made the active and inactive calls. No stated cut-off is given here; in the data, active means growth inhibition above about 70%; inactive means the rest.

Legend:
[1] = NCI Yeast Anticancer Drug Screen. Data for the rad50 strain (AID 155);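 further: 0% = growth of vehicle-only cultures of the same strain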; details: S. cerevisiae rad50 strain growth inhibition, active compounds read high
Procedure, shortened: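 Yeast carrying a defined DNA repair defect were exposed to test compounds, and growth was compared with vehicle-treated controls to give percent inhibition.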

[2] = NCI Yeast Anticancer Drug Screen. Data for the mec2-1 strain (AID 157); details: S. cerevisiae mec2-1 strain, active compounds read high
Procedure, shortened: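 Growth inhibition is read against vehicle-treated controls after compound exposure of the mec2-1 yeast strain, which is defective in DNA damage repair or cell cycle control.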

[3] = NCI Yeast Anticancer Drug Screen. Data for the sgs1 mgt1 strain (AID 161);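 further: 0% = growth of cultures given vehicle only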; details: S. cerevisiae sgs1 mgt1 strain, active compounds read high
Procedure, shortened: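 Yeast cells carrying a defined DNA-repair defect were exposed to test compounds. Growth inhibition was measured relative to vehicle-treated controls.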

[4] = NCI Yeast Anticancer Drug Screen. Data for the cln2 rad14 strain (AID 165);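 further: 0% = growth equal to vehicle treated cultures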; details: S. cerevisiae cln2 rad14 strain, active compounds read high
Procedure, shortened: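 Growth inhibition, relative to vehicle-treated controls, is the read-out. The test organism is a yeast strain with defined genetic alterations, cln2 rad14.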

[5] = NCI Yeast Anticancer Drug Screen. Data for the bub3 strain (AID 167); details: S. cerevisiae bub3 mutant strain, active compounds read high
Procedure, shortened: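 Compounds were applied to a genetically altered yeast strain carrying a cell-cycle control defect. Growth inhibition was scored against vehicle-treated controls.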

[6] = NCI Yeast Anticancer Drug Screen. Data for the mlh1 rad18 strain (AID 175); details: S. cerevisiae mlh1 rad18 strain growth inhibition, active compounds read high
Procedure, shortened: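 Cells of a genetically altered yeast strain, deficient in DNA damage repair, were treated with compound. Their growth was then compared with that of vehicle-treated cultures to give inhibition.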

[7] = at 5.0 µM (retest, dose inferred, filed as 0.5)
[8] = at 50.0 µM (retest, dose inferred, filed as 5.0)

Compound | growth inhibition [1, 7] [%] | growth inhibition [1, 8] | growth inhibition ([1]; at 50.0 µM) | growth inhibition [2, 7] [%] | growth inhibition [2, 8] | growth inhibition ([2]; at 50.0 µM) | growth inhibition [3, 7] [%] | growth inhibition [3, 8] | growth inhibition ([3]; at 50.0 µM) | growth inhibition [4, 7] [%] | growth inhibition [4, 8] | growth inhibition ([4]; at 50.0 µM) | growth inhibition [5, 7] [%] | growth inhibition [5, 8] | growth inhibition ([5]; at 50.0 µM) | growth inhibition [6, 7] [%] | growth inhibition [6, 8] | growth inhibition ([6]; at 50.0 µM)
CC1=C(CO)C(=O)O[C@@H]([C@@H](C)[C@H]2CC[C@H]3[C@@H]4C[C@@H](O)C5=CC=CC(=O)[C@]5(C)[C@H]4CC[C@]23C)C1 | -2 | 41% | 71.2% (active) | -24 | 49% | 46% | -1 | -6% | 85.8% (active) | -1 | 47% | 55.2% | 0 | 40% | 60.6% | -22 | 36% | 90.5% (active)
O=C1CC(=Nc2ccc([N+](=O)[O-])cc2)NN1c1c(Cl)cc(Cl)cc1Cl | -20 | 47% | 90.7% (active) | -24 | 69% | 92% (active) | -15 | 96% (active) | 92.7% (active) | -15 | 57% | 89.4% (active) | -24 | 95% (active) | 91.7% (active) | -65 | 89% (active) | 89.5% (active)
S=C(Nc1ccccc1)N(Cc1ccccc1)c1ccccc1 | -7 | 51% | 62% | 10 | 57% | 28.6% | -7 | 50% | 46.2% | -8 | 8% | 32.5% | 3 | 42% | 65.9% | 4 | 72% (active) | 48.7%
CC(O)C(O)C(O)C(O)C(O)C(=O)O (configuration not stated) | -2 | -6% | 18.4% | -2 | -1% | 10.9% | -1 | -2% | -9.1% | 4 | -3% | 1.95% | 0 | 4% | 45.7% | -1 | -7% | -10.9%
Nc1cc(Cl)ccc1C(=O)O | 34 | 78% (active) | 81.2% (active) | 7 | 32% | 91.7% (active) | 14 | 39% | 49.8% | -2 | 30% | 42.7% | 3 | 50% | 96.4% (active) | 21 | 59% | 50.2%
CC(=O)Sc1ccc(Br)cc1 | 0 | 73% (active) | 45.3% | 3 | 52% | 36.9% | 3 | 60% | 34.9% | -1 | 40% | -2.05% | 1 | 68% | 60.3% | -2 | 76% (active) | 71.2% (active)
CN(/N=C\c1ccc(Cl)cc1)C(c1ccc(Cl)cc1)N(C)/N=C/c1ccc(Cl)cc1 (configuration not stated) | -1 | 70% (active) | 29% | 2 | 84% (active) | 9.5% | -3 | 94% (active) | 80.2% (active) | 3 | 67% | 45.5% | -2 | 66% | 16.6% | -3 | 85% (active) | 30.2%
O=C(Nc1ccc(/C=C/c2ccc(NC(=O)c3cc(S(=O)(=O)O)c4cccnc4c3O)cc2S(=O)(=O)O)c(S(=O)(=O)O)c1)c1cc(S(=O)(=O)O)c2cccnc2c1O | 19 | 97% (active) | 94.4% (active) | 26 | 97% (active) | 88.7% (active) | 34 | 97% (active) | 93.8% (active) | 9 | 95% (active) | 90.2% (active) | 13 | 98% (active) | 95.9% (active) | 41 | 97% (active) | 91.3% (active)
COc1ccc(CC2=CC(=O)C(=O)C=C2C)cc1 | 2 | 27% | 47.4% | 0 | 29% | 11.2% | 9 | 39% | 47% | 0 | 4% | 11.2% | -2 | 21% | 38% | 14 | 51% | 36.4%
